High-throughput results: PubChem BioAssay, National Center for Advancing Translational Sciences (NCATS)
This is a sample that favours compounds with a hit; in the whole collection about 3.7% have one here.
GLP-1R agonist = agonists of human GLP-1 receptor. P43220. HEK293 GLP-1R CRE-luciferase, luminescence, 4-6 h; cells express a hypersensitive GLP-1R form. Potency, µM (top dose mostly 45.6 µM), inactives show top-dose activation, most hits filed as activators. 0.007% of 380,000 active; note: % of control where 0% means no effect
Target sequence (P43220 whole entry, looked up): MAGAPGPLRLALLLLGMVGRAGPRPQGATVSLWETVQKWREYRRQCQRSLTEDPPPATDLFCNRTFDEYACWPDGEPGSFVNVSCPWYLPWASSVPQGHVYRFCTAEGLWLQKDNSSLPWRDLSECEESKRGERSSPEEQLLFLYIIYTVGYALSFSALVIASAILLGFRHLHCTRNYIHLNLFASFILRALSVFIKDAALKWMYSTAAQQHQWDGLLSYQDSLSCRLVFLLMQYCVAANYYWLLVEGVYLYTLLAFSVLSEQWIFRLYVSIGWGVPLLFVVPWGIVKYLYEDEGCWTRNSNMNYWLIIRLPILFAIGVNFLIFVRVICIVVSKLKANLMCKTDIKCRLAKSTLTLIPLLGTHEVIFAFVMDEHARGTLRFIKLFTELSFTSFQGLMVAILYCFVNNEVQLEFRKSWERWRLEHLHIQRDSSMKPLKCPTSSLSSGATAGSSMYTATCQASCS
GLP-1R inv ag = inverse agonists of human GLP-1 receptor. P43220. HEK293 GLP-1R CRE-luciferase, luminescence, 24 h; GLP-1R form is constitutively active. Potency, µM (series often up to 38.3 µM), inactives show top-dose activity change, negative = inhibition, hits mostly inhibitors. 1.6% of 410,000 active. AID 624417; note: % is set by controls: 0 for no effect and ±100 for the full control effect; nearly all actives have a fitted effect of over 55% in size
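Inverse agonism was detected as reduced cAMP-driven luciferase luminescence after 24 h compound treatment. The cells were HEK293 clones expressing constitutively active human GLP-1R with the reporter. Reporter-only and GPR119 cell lines served as counterscreen controls.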
ATXN2 expr inh = ATXN2 expression inhibition; HEK-293 ATXN2-luciferase reporter, luminescence, 24 h; Potency, µM (top dose mostly 57 µM), for the others: at the top dose activity change, negative = inhibition, most hits filed as inhibitors; 0.72% of 360,000 active; AID 1745845; note: % is set by controls: 0 for no effect and ±100 for the full control effect; nearly all actives have a fitted effect of over 55% in size
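ATXN2-luciferase reporter cells (luciferase flanked by upstream and downstream ATXN2 gene portions) were treated 24 h at 37 °C with compounds at up to 57 uM. SteadyGlo luminescence gave expression; GF-AFC fluorescence gave viability.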
TGFb SMAD3 inh = TGF-b pathway inhibition. HepG2 CAGA-GFP TGF-b/SMAD3 reporter, GFP fluorescence, 18 h; TGF-beta stimulated, 500 pg/mL final. Potency, µM (titrated, usually from 46.1 µM), without a hit: at the top dose activity, negative = inhibition, actives largely listed as inhibitors. 1.2% of 410,000 active; note: % is set by controls: 0 for no effect and ±100 for the full control effect; nearly all actives have a fitted effect of over 65% in size
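Inhibition of TGF-beta-driven CAGA-GFP reporter expression in HEPG2 cells is measured by cellular GFP fluorescence after 18 h stimulation with 500 pg/mL recombinant TGF-beta in 1% FBS medium at 37 degrees C.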
ATXN viability = reduces viability in counter-screen for ATXN expression inhibitors; S2 cells (HEK-293 line with an ATXN2-luciferase reporter) viability, CellTiter-Fluor protease fluorescence, 24 h; Potency, µM (doses to about 56.7 µM), most hits filed as cytotoxic; 0.49% of 400,000 active; AID 651635; note: nearly all actives have a fitted effect of over 40% in size
HepG2 tox = kills HepG2 cells in TGF-b inhibitor counter-screen | HepG2 CAGA-GFP viability, ATP luminescence, 18 h | Potency, µM (doses to about 46.1 µM), without a hit: at the top dose activity change, negative = cytotoxicity, actives largely listed as cytotoxic | 0.76% of 410,000 active
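HepG2 CAGA-GFP cells (1000/well, DMEM with 1% FBS) received compound, then TGF-beta at 500 pg/mL final, and were incubated 18 hours at 37 degrees C. Viability was read by CellTiter-Glo luminescence. Media-only wells were set as complete cell-killing and DMSO as no toxicity.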
* marks the source's active call; other numbers are inactive results; i = inactive; ? = inconclusive; . = no result shown; ! = not confirmed by another sample; [ ] = dose if it differs, or a comment. Calls come from the whole dose curve; as a rule, active = well fitted curve in the direction sought with a large enough effect; inconclusive = small, poorly fitted or top-dose-only effect, or another doubt; inactive = no such curve, though single readings can be large; an effect the other way counts as inactive or inconclusive. Potency is the fitted concentration of half-maximal effect.

SMILES	GLP-1R agonist	GLP-1R inv ag	ATXN2 expr inh	TGFb SMAD3 inh	ATXN viability	HepG2 tox
COc1ccc(-c2n[nH]c(C)c2-c2cnn(-c3ccccc3)c2)c(O)c1	6%	?	-4%	13µM*	i	-48%
CC1=NN(/C(=N\c2nnc(C)s2)Nc2ccc(C)cc2)[C@H](c2ccc(C)cc2)S1	-2%	10µM*	7%	-2%	i	-6%
S=C(Nc1cc(Cl)cc(Cl)c1)NC1CCN(Cc2ccccc2)CC1	-2%	4µM*	?	?	?	16µM*
Cc1oc(-c2ccccc2NC(=O)c2cccnc2)nc1CNC(=O)C1CCCCCN1C (stereo not drawn)	.	.	.	.	i	.
O=c1[nH]/c(=C/c2ccc3c(c2)OCO3)c(=O)[nH]/c1=C\c1ccc2c(c1)OCO2	.	.	.	0%	.	-29%
CCc1ccc(NC(=O)CSc2nc3n[nH]c(C)c3c(=N)n2-c2ccccc2C)cc1	.	?	-28%	?	?	16µM*
O=C1CC(CC(=O)N2CC3CCCC2C3)(c2cccc(F)c2)C(=O)N1Cc1cccnc1 (stereo not drawn)	.	.	.	.	i	.
C/C(=N\O)[C@@H](C)NCC(C)(C)CN[C@H](C)/C(C)=N/O	.	.	-11%	.	i	.
Cc1nc2sccn2c1CN1CCC2(CC1)CC2C(=O)Nc1ccc2c(c1)OCO2 (stereo not drawn)	.	.	.	.	i	.
Cc1ccc(OCC(=O)c2cc(C)n(-c3ccccc3)c2C)c([N+](=O)[O-])n1	-6%	?	3.2µM*	?	i	-15%
Cc1[nH]c2ccccc2c1/C=N/n1cnnc1	-24%	0%	3%	18%	i	1%
Cc1ccc(NC(=O)CN2C(=O)NC(Cc3c[nH]c4ccccc34)C2=O)cc1S(=O)(=O)N1CCCCC1 (stereo not drawn)	0%	-26%	-24%	10µM*	?	-7%
COc1cccc(/C=N/NC(=O)N/N=C/c2cccc(OC)c2O)c1O	20%	?	?	-10%	i	-11%
O=C(COC(=O)CCc1ccccc1)Nc1cc(S(=O)(=O)N2CCOCC2)ccc1N1CCCC1	4%	0%	-2%	7%	i	1%
COc1ccc(C2Nc3ccccc3C(=O)N2Cc2ccco2)cc1 (stereo not drawn)	.	.	.	-4%	.	10%
O=C(NCCc1ccccc1)C1CCCN(c2nc3ccccc3s2)C1 (stereo not drawn)	8%	10µM*	-15%	-3%	?	-6%
Cc1ccc([C@H]2C[C@@H](O)[C@H](n3cc(-c4ccc(F)cc4)nn3)CN2C(=O)C2CCCCC2)cc1	-5%	?	?	13µM*	.	-32%
COc1cccc(C(=O)Nc2ccc(NC(=O)C(C)(C)C)cn2)c1	-11%	13µM*	?	7%	i	-6%
O=C(NCc1cccnc1)C1CCN(Cc2cc3ccccc3n2Cc2ccccc2)CC1	.	7%	-9%	?	i	-55%
COc1cccc(CNC(=O)c2cccc(-n3c(C)nc4cccnc43)c2)c1OC	.	8%	.	-21%	.	6%
CNC(=S)N1N=C(c2ccc(C)cc2)CC1c1cc(OC)ccc1OC (stereo not drawn)	14%	10µM*	-36%	-4%	i	-24%
Fc1ccccc1Cn1c(-c2ccccc2)nc2ccccc21	.	?	?	?	32µM*	-68%
COc1cc(OC)c(Nc2c3c(nc4nc(-c5cccs5)nn24)CCCC3)cc1Cl	.	?	-23%	?	28µM*	-30%
COc1ccc2[nH]c(-c3ccc(C)cc3)cc(=O)c2c1	-4%	3.2µM*	18µM*	1%	i	-9%
O=C(c1ccc(Cl)cc1)N1CCCCC(Sc2nnc(-c3ccc4c(c3)OCO4)o2)C1=O (stereo not drawn)	-10%	-12%	2.2µM*	5%	i	-30%
SMILES	GLP-1R agonist	GLP-1R inv ag	ATXN2 expr inh	TGFb SMAD3 inh	ATXN viability	HepG2 tox
CC(C)(C)C1CCc2onc(C(=O)Nc3sc4c(c3C(N)=O)CCCC4)c2C1 (stereo not drawn)	.	5%	.	11%	.	3%
O=C(CN1C(=O)COc2ccc(S(=O)(=O)N3CCOCC3)cc21)N1CCN(c2cccc(C(F)(F)F)c2)CC1	1%	-6%	-2%	8%	i	2%
CC(=O)c1ccc(NS(=O)(=O)c2ccc(CC(C)C)cc2)cc1	9%	-3%	-13%	16µM*	i	-92%
COc1cc(N(C)C)ccc1C=c1c2ccccc2n2c1cc(-c1ccccc1)[n+]2C	-16%	8.9µM*	12µM*	3.5µM*	12µM*	-61%
Cc1ccc(C2CC(=O)n3nc(-c4ccc(F)cc4)nc3S2)cc1 (stereo not drawn)	.	0%	-4%	0%	i	5%
CC(=O)c1ccccc1C(=O)NCC1Cc2cccc(-c3cccnc3)c2O1 (stereo not drawn)	.	.	.	.	i	.
Cc1ccc(NC(=O)Cn2c(=O)n(Cc3ccco3)c(=O)c3sc4ccccc4c32)cc1C	-1%	-4%	12%	-7%	i	-3%
Cc1cccc(C)c1NC(=O)c1cc(S(N)(=O)=O)c(Cl)cc1O	-2%	.	17%	.	i	.
Cc1ccc(-n2nnc(-c3nccs3)n2)cc1	-8%	2.8µM*	?	-38%	i	-56%
Cc1nc([N+](=O)[O-])cn1CC(O)c1ccc2c(c1)OCCCO2 (stereo not drawn)	.	.	.	-10%	.	1%
CCC(=O)OC1(C(C)=O)CCC2C3CCC4=CC(=O)CCC4(C)C3CCC21C (stereo not drawn)	5%	?	20µM*	-19%	?	9%
Cc1ccc(NC(=O)CN(C)C(=O)C(Sc2ccccc2)c2ccccc2)cc1 (stereo not drawn)	0%	8.9µM*	-26%	?	i	-19%
CCCOc1cccc(C(=O)N2CCCCC2CCN2CCCCC2)c1 (stereo not drawn)	.	-5%	.	-17%	.	2%
O=C(Nc1cc(Cl)cc(Cl)c1)C(NCC1CCCO1)c1ccccc1 (stereo not drawn)	-4%	5µM*	8%	-17%	i	-15%
CC1=C(C(=O)OC(C)C)C(c2cccs2)C(C(=O)OC(C)C)=C(C)N1	19%	?	-18%	18µM*	i	-41%
Cc1cn(C)c(CC(=O)NCc2ccccc2Cl)c1C(=O)O	.	5%	5%	-7%	i	-9%
Cc1cccc(NC(=S)N/N=C2\CC(C)(C)Oc3ccc(O)cc32)c1	13%	?	-15%	5%	i	-23%
Cc1[nH]c(-c2ccc(F)cc2)cc1C(=O)N1CCN(c2cccc(Cl)c2)CC1	6%	5µM*	?	25µM*	?	-81%
CC(C)(C)c1ccc(C2=NC(C)(C)N(CC(=O)Nc3ccc(F)c(F)c3)C2=O)cc1	.	11µM*	.	.	.	-36%
